Measured values reported in the supplement of paper PMC4723716.
± gives the uncertainty stated by the source. Whole data set: some 9,900 compounds, median “viability index relative to DMSO control” near 1, cut for the lowest 2% near 0.85. The entries come from a sample that favours the lowest values as a whole.

Tested on: Plasmodium falciparum NF54 stage V gametocytes
Assay: viability index relative to DMSO control (fraction); higher = less gametocyte killing
Settings: 2.5 µM, incubation time: 72 h
Description: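 Broad DOS informer set and blood-stage-active DOS compounds screened in duplicate at 2.5 µM against P. falciparum NF54 stage V gametocytes with the serum-free one-step SaLSSA (1536-well): 72 h at 37 °C under low oxygen, then saponin lysis and MitoTracker Red CMXRos staining, with high-content imaging. Viability index = viable-object count divided by the plate mean of DMSO wells (0 = killed, about 1 = inactive).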

[1] = library set: Broad Institute DOS
[2] = library set: Broad Institute Blood Stage

| SMILES | viability index [1] | viability index [2] |
| --- | --- | --- |
| CCCC(=O)N1C[C@]2(CN(Cc3nccs3)C2)c2c([nH]c3cc(OC)ccc23)[C@@H]1CO | 1 ± 0.024 |  |
| C[C@H](CO)N1C[C@H](C)[C@@H](CN(C)C(=O)Nc2cccc(Cl)c2Cl)OCc2ccccc2-c2ccccc2C1=O | 0.845 ± 0.043 |  |
| COc1ccc(S(=O)(=O)N(C)C[C@H]2OCCCC[C@@H](C)Oc3ccc(NC(=O)Cc4ccccc4)cc3C(=O)N([C@@H](C)CO)C[C@H]2C)cc1 | 0.773 ± 0.061 |  |
| CCCNC(=O)N1[C@H](C#N)[C@H](c2ccc(C#Cc3ccc(F)cc3)cc2)[C@@H]1CO |  | 0.844 ± 0.021 |
| O=C(NC[C@@H]1[C@H](c2ccccc2)[C@H](CO)N1Cc1ccccn1)C1CCCC1 | 0.684 ± 0.14 |  |
| Cc1ccc(S(=O)(=O)N(C)C[C@@H]2Oc3cc(C#CC4CCCC4)ccc3S(=O)(=O)N([C@@H](C)CO)C[C@H]2C)cc1 | 0.648 ± 0.17 |  |
| CCC(=O)Nc1ccc2c(c1)C(=O)N(C)C[C@@H](OC)[C@@H](C)CN(Cc1nccs1)[C@H](C)CO2 | 1.16 ± 0.082 |  |
| COc1ccc2c3c([C@@H](CO)N(C[C@]33CCN(CC3)C(=O)c3ccc4OCOc4c3)C(=O)Nc3ccc(F)cc3)n(C)c2c1 | 0.967 ± 0.057 |  |
| COc1cccc(S(=O)(=O)N[C@@H]2CC[C@H](CC(=O)NC3Cc4ccccc4C3)O[C@H]2CO)c1 | 0.907 ± 0.18 |  |
| Cc1ccc(S(=O)(=O)N(C)C[C@@H]2Oc3cc(C#CC4CCCC4)ccc3S(=O)(=O)N([C@H](C)CO)C[C@@H]2C)cc1 | 0.943 ± 0.17 |  |
| CC(C)C#Cc1ccc([C@@H]2[C@@H](CO)N3C(=O)CN(C(=O)Cc4ccccc4)C[C@H]23)cc1 | 1.04 ± 0.039 |  |
| CCCC#Cc1cnc2c(c1)C(=O)N([C@@H](C)CO)C[C@@H](C)[C@H](CN(C)C(=O)Nc1cc(F)ccc1F)O2 | 1.05 ± 0.041 |  |
| O=C(O)C[C@H]1C[C@H]2c3cc(NC(=O)Nc4ccc(C(F)(F)F)cc4)ccc3O[C@H]2[C@@H](CO)O1 | 1.06 ± 0.041 |  |
| O=C(C[C@@H]1C[C@H]2c3cc(NS(=O)(=O)c4ccccc4)ccc3O[C@H]2[C@@H](CO)O1)N1CCOCC1 | 1.05 ± 0.026 |  |
| Cc1noc(C)c1S(=O)(=O)N(C)C[C@@H]1OCCCC[C@@H](C)Oc2ccc(N(C)C)cc2C(=O)N([C@@H](C)CO)C[C@@H]1C | 1.08 ± 0.068 |  |
| C[C@H](CO)N1C[C@H](C)[C@H](CN(C)C(=O)c2ccccc2)Oc2ncc(C#Cc3ccccc3)cc2C1=O | 0.829 ± 0.086 |  |
| CC(C)C#Cc1ccc([C@@H]2[C@@H](CO)N(C(=O)c3cccc(F)c3)[C@H]2C#N)cc1 | 1.17 ± 0.073 |  |
| O=C(c1ccccc1)N1CC(=O)N2[C@H](CO)[C@H](c3ccc(-c4ccccc4)cc3)[C@@H]2C1 | 1.02 ± 0.066 |  |
| O=C(C[C@@H]1CC[C@@H]2[C@H](COC[C@H](O)CN2C(=O)c2cc(Cl)cc(Cl)c2)O1)N1CCc2ccccc2C1 | 1.032 ± 0.0059 |  |
| COc1ccc(-c2ccc([C@@H]3[C@@H]4CN(S(=O)(=O)c5ccccc5C)C[C@H]3N4)cc2)cc1 | 0.713 ± 0.11 |  |
| Cc1ccccc1S(=O)(=O)N1C[C@@H]2N[C@H](C1)[C@@H]2c1ccc(/C=C/c2ccccc2)cc1 | 0.771 ± 0.028 |  |
| COc1ccc(S(=O)(=O)Nc2ccc3c(c2)C(=O)N([C@@H](C)CO)C[C@@H](C)[C@@H](CN(C)Cc2ccc(C(F)(F)F)cc2)OCCCC[C@H](C)O3)cc1 | 0.994 ± 0.023 |  |
| O=C(N[C@@H]1C=C[C@@H](CC(=O)N2CCN(c3ccccc3)CC2)O[C@@H]1CO)c1ccccc1 | 1.11 ± 0.12 |  |
| C/C=C/c1ccc([C@H]2[C@@H](CO)N(S(C)(=O)=O)[C@@H]2CN(C(C)=O)C(C)C)cc1 | 0.957 ± 0.06 |  |

| SMILES | viability index [1] | viability index [2] |
| --- | --- | --- |
| C[C@@H]1CN([C@@H](C)CO)C(=O)c2cc(NC(=O)Nc3ccccc3)ccc2O[C@@H](C)CCCCO[C@H]1CN(C)C(=O)Nc1ccccc1 | 1.11 ± 0.13 |  |
| O=C1CNC[C@@H]2[C@H](c3ccc(C#CC4CCCCC4)cc3)[C@@H](CO)N12 | 1.06 ± 0.067 |  |
| CC(C)NC[C@@H]1[C@H](c2ccc(C3=CCCCC3)cc2)[C@H](CO)N1S(C)(=O)=O | 0.996 ± 0.022 |  |
| COc1ccc2c3c([C@@H](CO)N(C)C[C@]33CCN(CC3)C(=O)c3ccc4OCOc4c3)n(C)c2c1 | 0.9516 ± 0.0011 |  |
| C[C@H](CO)N1C[C@H](C)[C@H](CN(C)Cc2cccc(C(F)(F)F)c2)OCc2ccccc2-c2c(n(C)c3ccccc23)C1=O | 0.972 ± 0.029 |  |
| O=C(C1CCOCC1)N1C[C@@H]2[C@H](c3ccccc31)[C@@H](CO)N2C(=O)Cc1ccccn1 | 1.06 ± 0.053 |  |
| N#Cc1ccc(-c2ccc([C@H]3[C@@H](CO)N4C(=O)CNC[C@@H]34)cc2)cc1 | 0.965 ± 0.1 |  |
| COCc1cn(CC[C@@H]2CC[C@H](NC(=O)Nc3c(C)noc3C)[C@H](CO)O2)nn1 | 0.951 ± 0.12 |  |
| C[C@@H]1CN([C@@H](C)CO)C(=O)c2cc(C#Cc3ccccc3)cnc2O[C@@H]1CN(C)C(=O)c1ccccc1 | 1.08 ± 0.028 |  |
| OC[C@@H]1[C@@H](c2ccc(C#Cc3ccccc3F)cc2)[C@H]2CN(CC3CCOCC3)CCCCN12 | 0.852 ± 0.021 |  |
| O=C(C[C@@H]1C=C[C@@H](NC(=O)c2ccc3c(c2)OCO3)[C@@H](CO)O1)NC1Cc2ccccc2C1 | 0.963 ± 0.11 |  |
| C[C@@H]1CN([C@@H](C)CO)C(=O)c2ccccc2-c2ccccc2CO[C@@H]1CN(C)Cc1ccccc1C(F)(F)F | 0.8276 ± 0.0015 |  |
| C[C@H](CO)N1C[C@H](C)[C@@H](CN(C)C(=O)c2ccccc2)Oc2ncc(C#Cc3ccccc3)cc2C1=O | 0.963 ± 0.029 |  |
| OC[C@@H]1[C@@H](c2ccc(-c3cccnc3)cc2)[C@@H]2CN(Cc3ccccn3)CCCCN12 | 0.737 ± 0.12 |  |
| C[C@H](CO)N1C[C@H](C)[C@H](CN(C)C(=O)Nc2cccc(C(F)(F)F)c2)OCc2cn(nn2)CCCC1=O | 1.01 ± 0.036 |  |
| C[C@H]1CN([C@@H](C)CO)C(=O)c2c(c3ccccc3n2C)-c2ccccc2CO[C@@H]1CN(C)C(=O)Nc1ccccc1C(F)(F)F | 1.009 ± 0.0034 |  |
| COc1ccc2c3c([C@H](CO)NC[C@]33CN(Cc4ccc(F)cc4)C3)n(C)c2c1 | 0.841 ± 0.014 |  |
| COc1ccc2c3c([C@@H](CO)N(Cc4nccs4)C[C@]33CCN(CC4CCCC4)CC3)n(C)c2c1 | 0.848 ± 0.029 |  |
| COCC#Cc1ccc([C@@H]2[C@@H](CO)N3C(=O)CN(C(=O)Nc4ccccc4F)C[C@@H]23)cc1 | 1.02 ± 0.025 |  |
| COc1ccc2c3c([C@@H](CO)N(C[C@]33CN(C3)C(=O)c3cccc(F)c3)C(=O)c3cccc(F)c3)n(C)c2c1 | 0.848 ± 0.02 |  |
| Cc1cccc(-c2ccc([C@@H]3[C@@H]4CN(C(=O)CN(C)C)C[C@H]3N4)cc2)c1 | 0.477 ± 0.045 |  |
| CC(=O)N1[C@H](CO)[C@@H](c2ccccc2)C12CN(S(=O)(=O)c1ccccc1)C2 | 1.11 ± 0.03 |  |
| COc1cccc(C#Cc2ccc([C@@H]3[C@H](CO)N4C(=O)CN(C(=O)Cc5cccnc5)C[C@@H]34)cc2)c1 | 0.904 ± 0.094 |  |
| C[C@H]1CN([C@@H](C)CO)C(=O)c2cc(/C=C/c3ccccc3)cnc2O[C@@H]1CN(C)C(=O)C1CCCCC1 |  | 0.643 ± 0.072 |

| SMILES | viability index [1] | viability index [2] |
| --- | --- | --- |
| COc1ccc2c3c([nH]c2c1)[C@H](CO)N(Cc1ccc(Cl)cc1)C[C@]31CCN(Cc2nccs2)CC1 | 0.884 ± 0.047 |  |
| COc1ccc(S(=O)(=O)Nc2cccc3c2O[C@@H](CN(C)CC2CCCCC2)[C@H](C)CN([C@H](C)CO)C3=O)cc1 | 0.958 ± 0.094 |  |
| C[C@H](CO)N1C[C@H](C)[C@@H](CN(C)S(=O)(=O)c2ccc([N+](=O)[O-])cc2)OCc2ccccc2-c2c(n(C)c3ccccc23)C1=O | 0.896 ± 0.046 |  |
| C[C@@H]1CN([C@H](C)CO)C(=O)c2cc(NS(=O)(=O)c3cn(C)cn3)ccc2O[C@@H](C)CCCCO[C@@H]1CN(C)Cc1ccc2c(c1)OCO2 | 1.15 ± 0.07 |  |
| N#C[C@@H]1[C@H](c2ccccc2C2=CCCCC2)[C@H](CO)N1C(=O)CN1CCOCC1 | 1.17 ± 0.13 |  |
| COc1ccc(C#Cc2cccc(-c3nc(C(=O)N4CCN(Cc5ccccc5)CC4)cc4c3[C@@H](CCO)N(S(=O)C(C)(C)C)C4)c2)cc1OC (stereo partly drawn) | 0.826 ± 0.14 |  |
| C/C=C/c1ccc([C@H]2[C@H]3CNC[C@@H]2N3S(=O)(=O)Cc2ccccc2)cc1 | 1.06 ± 0.047 |  |
| COc1ccc2c3c([C@H](CO)NC[C@]33CN(Cc4ccc(cc4)-c4ccccn4)C3)n(C)c2c1 | 0.934 ± 0.11 |  |
| C[C@@H]1CN([C@@H](C)CO)C(=O)c2ccccc2-c2ccccc2CO[C@H]1CN(C)Cc1cccc(C(=O)O)c1 | 0.987 ± 0.016 |  |
| COc1ccc2c3c([C@@H](CO)N(CC4CCOCC4)C[C@]33CN(Cc4nccs4)C3)n(C)c2c1 | 1.1 ± 0.08 |  |
| C[C@H](CO)N1C[C@H](C)[C@H](CN(C)Cc2ccccc2C(F)(F)F)OCc2ccccc2-c2ccccc2C1=O | 1 ± 0.015 |  |
| CN(C)CC(=O)N1[C@H](C#N)[C@H](c2ccc(C#CC3CCCCC3)cc2)[C@@H]1CO | 0.981 ± 0.11 |  |
| O=C(C1CCOCC1)N1CC(=O)N2[C@H](C1)[C@H](c1ccc(C#CCc3ccccc3)cc1)[C@@H]2CO | 1.09 ± 0.14 |  |
| O=C(c1ccncc1)N1CC2(C1)[C@H](c1ccccc1)[C@@H](CO)N2CC1CC1 | 1.08 ± 0.016 |  |
| COCC#Cc1ccc([C@H]2[C@H]3CN(C(=O)C4CCCCC4)CC(=O)N3[C@H]2CO)cc1 | 1.01 ± 0.034 |  |
| N#C[C@H]1[C@@H](c2ccccc2)[C@@H](CO)N1C(=O)c1ccc2c(c1)OCO2 | 1.08 ± 0.022 |  |
| CC(C)(C)[S@](=O)N1Cc2cc(C(=O)NCc3ccccc3F)nc(-c3cccc(-c4cncnc4)c3)c2[C@@H]1CCO | 0.89 ± 0.056 |  |
| CO[C@H]1CN(C)C(=O)c2ccc(NC(=O)c3cc(C)on3)cc2OC[C@H](C)NC[C@H]1C | 0.98 ± 0.029 |  |
| COc1ccc(NC(=O)N(C)C[C@@H]2Oc3c(NC(=O)CCCCCC(=O)Nc4ccccc4N)cccc3C(=O)N([C@@H](C)CO)C[C@@H]2C)cc1 | 0.943 ± 0.058 |  |
| Cc1ccc(S(=O)(=O)N(C)C[C@H]2Oc3cc(C#CC4CCCC4)ccc3S(=O)(=O)N([C@@H](C)CO)C[C@H]2C)cc1 | 0.713 ± 0.03 |  |
| COCC(=O)N1[C@H](C#N)[C@H](c2ccccc2-c2cccc(C)c2)[C@H]1CO | 1.15 ± 0.053 |  |
| O=C(C1CCC1)N1C[C@@H]2N[C@H](C1)[C@@H]2c1ccc(/C=C/c2ccccc2)cc1 | 0.799 ± 0.019 |  |
| C[C@@H]1CCCn2cc(nn2)COCCNC1=O | 0.994 ± 0.094 |  |
